Results published in PubChem BioAssay AID1159580 (chemical genetic matrix, 2015).
Values joined by “and” are separate entries in the source; they are usually repeats but may differ in a detail not shown here. Equal values may be shown once. In all, about 5,500 compounds went through this assay and about 2,000 (36%) were called active. Another 18% or so got no clear call; they are omitted. Rule as the data show it: active = normalized growth mostly below about 0.91 (no sharp cut-off); inconclusive = no clear call, values can overlap the other calls; inactive = mostly above about 0.92. The list shows a part of the results.

Assay: chemical genetic growth profiling, strain panel (AID 1159580);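 also: tested at 20 µM; growth read once vehicle control cultures reached saturation at 30 °C; 1 = growth at the plate median or of vehicle wells; lower values mean less growth of the strain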
Conditions: S. cerevisiae deletion strains, growth OD

Measured: normalized growth

C[N+](C)(C)CC(=O)[O-]
inactive: locus YAL013W, strain DEP1, hits give low values 0.992 | locus YAL021C, strain ccr4, hits give low values 0.993 | locus YAL026C, strain drs2, hits give low values 0.983 | locus YAL030W, strain snc1, hits give low values 1 | locus YBL061C, strain skt5, hits give low values 0.978 | locus YBR009C, strain hhf1, hits give low values 1 | locus YBR021W, strain FUR4, hits give low values 1.16 | locus YBR023C, strain chs3, hits give low values 0.998 | locus YBR171W, strain sec66, hits give low values 0.981 | locus YBR229C, strain ROT2, hits give low values 0.993 | locus YBR231C, strain swc5, hits give low values 0.969 | locus YBR279W, strain paf1, hits give low values 0.997 | locus YCL011C, strain gbp2, hits give low values 0.982 | locus YCL016C, strain dcc1, hits give low values 1 | locus YCL029C, strain bik1, hits give low values 0.982 | locus YCL061C, strain MRC1, hits give low values 0.972 | locus YCL069W, strain vba3, hits give low values 0.997 | locus YCR088W, strain abp1, hits give low values 0.996 | locus YDL005C, strain med2, hits give low values 0.959 | locus YDL035C, strain GPR1, hits give low values 0.994 | locus YDL040C, strain nat1, hits give low values 0.988 | locus YDL074C, strain BRE1, hits give low values 0.949 | locus YDL101C, strain DUN1, hits give low values 0.998 | locus YDL134C, strain PPH21, hits give low values 1.01 | locus YDL185W, strain tfp1, hits give low values 0.95 | locus YDL192W, strain arf1, hits give low values 0.985 | locus YDR001C, strain nth1, hits give low values 0.957 | locus YDR069C, strain doa4, hits give low values 0.955 | locus YDR101C, strain arx1, hits give low values 0.969 | locus YDR137W, strain rgp1, hits give low values 1.02 | locus YDR150W, strain NUM1, hits give low values 0.981 | locus YDR159W, strain sac3, hits give low values 0.978 | locus YDR162C, strain NBP2, hits give low values 0.996 | locus YDR195W, strain ref2 0.974 | locus YDR297W, strain sur2, hits give low values 0.994 | locus YDR318W, strain mcm21, hits give low values 0.992 | locus YDR334W, strain swr1, hits give low values 0.939 | locus YDR335W, strain msn5, hits give low values 0.964 | locus YDR388W, hits give low values 0.997 | locus YDR392W, strain spt3, hits give low values 1 | locus YDR502C, strain sam2, hits give low values 0.986 | locus YEL003W, strain gim4, hits give low values 0.99 | locus YEL037C, strain rad23, hits give low values 0.989 | locus YEL061C, strain CIN8 (second series), hits give low values 0.992 | locus YEL061C, strain CIN8, hits give low values 0.996 | locus YER015W, strain faa2, hits give low values 0.993 | locus YER016W, strain bim1, hits give low values 1.02 | locus YER110C, hits give low values 0.985 | locus YER111C, strain swi4, hits give low values 0.992 | locus YER155C, strain BEM2 (second series), hits give low values 0.987 | locus YER155C, strain BEM2, hits give low values 0.996 | locus YER167W, strain BCK2, hits give low values 0.993 | locus YFR010W, strain ubp6, hits give low values 0.958 | locus YGL078C, strain dbp3, hits give low values 0.998 | locus YGL086W, strain mad1, hits give low values 1.01 | locus YGL167C, strain pmr1, hits give low values 0.978 | locus YGL173C, strain kem1, hits give low values 1 | locus YGL227W, strain vid30, hits give low values 0.968 | locus YGL240W, strain doc1, hits give low values 0.981 | locus YGL248W, strain PDE1, hits give low values 0.989 | locus YGL253W, strain hxk2, hits give low values 0.962 | locus YGR078C, strain PAC10, hits give low values 0.955 | locus YGR135W, strain pre9, hits give low values 0.984 | locus YGR229C, strain SMI1, hits give low values 0.979 | locus YGR252W, strain gcn5, hits give low values 1.19 | locus YHR013C, strain ard1, hits give low values 0.992 | locus YHR027C, strain rpn1, hits give low values 0.983 | locus YHR030C, strain SLT2, hits give low values 0.993 and 0.982 | locus YHR079C, strain IRE1 (second series), hits give low values 0.982 | locus YHR079C, strain IRE1, hits give low values 0.989 | locus YHR094C, strain hxt1, hits give low values 0.973 | locus YHR129C, strain ARP1, hits give low values 0.994 | locus YHR142W, strain chs7, hits give low values 0.963 | locus YHR200W, strain rpn10, hits give low values 0.978 | locus YIL066C, strain RNR3, hits give low values 0.983 | locus YIL073C, strain SPO22, hits give low values 0.94 | locus YIL125W, strain kgd1, hits give low values 0.988 | locus YIR030C, strain dcg1, hits give low values 0.994 | locus YJL092W, strain hpr5, hits give low values 0.989 | locus YJL095W, strain BCK1 (second series), hits give low values 0.979 | locus YJL095W, strain BCK1, hits give low values 0.987 and 0.995 | locus YJL115W, strain asf1, hits give low values 0.966 | locus YJL129C, strain trk1, hits give low values 0.958 | locus YJL134W, strain LCB3, hits give low values 1 | locus YJL154C, strain vps35, hits give low values 0.963 | locus YJL164C, strain tpk1, hits give low values 1.01 | locus YJL166W, strain qcr8, hits give low values 0.978 | locus YJL168C, strain set2, hits give low values 0.992 | locus YJL187C, strain SWE1 (second series), hits give low values 0.988 | locus YJL187C, strain SWE1, hits give low values 0.964 | locus YJR043C, strain POL32, hits give low values 0.998 | locus YJR066W, strain TOR1, hits give low values 0.948
